Test results published in PubChem BioAssay AID1159580 (chemical genetic matrix, 2015).
The whole screen tested about 5,500 compounds, of which about 2,000 (36%) were called active. Another 18% or so got no clear call; they are omitted. Rule as the data show it: active = normalized growth mostly below about 0.91 (no sharp cut-off); inconclusive = no clear call, values can overlap the other calls; inactive = mostly above about 0.92. The list shows a part of the results.

Assay: chemical genetic growth profiling, strain panel (AID 1159580);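 also: tested at 20 µM; growth read once vehicle control cultures reached saturation at 30 °C; 1 = growth at the plate median or of vehicle wells; lower values mean less growth of the strain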
Conditions: growth OD

Measured: normalized growth

Oc1ccc2c3c1OC1[C@@H](O)CC[C@@]4(O)[C@@H](C2)N(CC2CCC2)CC[C@]314 (some centres not stated)
inactive: S. cerevisiae deletion strains, locus YJR075W, strain HOC1, active compounds read low 1.03 | S. cerevisiae deletion strains, locus YKL009W, strain mrt4, active compounds read low 1 | S. cerevisiae deletion strains, locus YKL068W, active compounds read low 1.01 | S. cerevisiae deletion strains, locus YKL085W, strain MDH1 (second series), active compounds read low 1 | S. cerevisiae deletion strains, locus YKL085W, strain MDH1, active compounds read low 1 | S. cerevisiae deletion strains, locus YKL160W, strain elf1, active compounds read low 0.992 | S. cerevisiae deletion strains, locus YKL190W, strain CNB1, active compounds read low 1.01 | S. cerevisiae deletion strains, locus YKR001C, strain vps1, active compounds read low 1.01 | S. cerevisiae deletion strains, locus YKR026C, strain gcn3, active compounds read low 0.952 | S. cerevisiae deletion strains, locus YKR091W, strain srl3, active compounds read low 0.992 | S. cerevisiae deletion strains, locus YLL001W, strain dnm1, active compounds read low 0.978 | S. cerevisiae deletion strains, locus YLL026W, active compounds read low 0.999 | S. cerevisiae deletion strains, locus YLL041C, strain sdh2, active compounds read low 0.993 | S. cerevisiae deletion strains, locus YLR027C, strain aat2, active compounds read low 1 | S. cerevisiae deletion strains, locus YLR039C, strain RIC1, active compounds read low 1.04 | S. cerevisiae deletion strains, locus YLR058C, strain SHM2, active compounds read low 1.02 | S. cerevisiae deletion strains, locus YLR102C, strain apc9, active compounds read low 1.01 | S. cerevisiae deletion strains, locus YLR113W, strain HOG1, active compounds read low 0.971 | S. cerevisiae deletion strains, locus YLR221C, strain rsa3, active compounds read low 1.02 | S. cerevisiae deletion strains, locus YLR258W, strain gsy2, active compounds read low 1.01 | S. cerevisiae deletion strains, locus YLR262C, strain YPT6 (second series), active compounds read low 0.986 | S. cerevisiae deletion strains, locus YLR262C, strain YPT6, active compounds read low 1.01 | S. cerevisiae deletion strains, locus YLR268W, strain sec22, active compounds read low 1.06 | S. cerevisiae deletion strains, locus YLR320W, strain mms22, active compounds read low 1.01 | S. cerevisiae deletion strains, locus YLR330W, strain CHS5, active compounds read low 1.01 | S. cerevisiae deletion strains, locus YLR342W, strain FKS1 (second series), active compounds read low 1.01 | S. cerevisiae deletion strains, locus YLR342W, strain FKS1, active compounds read low 1 | S. cerevisiae deletion strains, locus YLR357W, strain rsc2, active compounds read low 0.967 | S. cerevisiae deletion strains, locus YLR370C, strain arc18, active compounds read low 0.989 | S. cerevisiae deletion strains, locus YLR371W, strain rom2, active compounds read low 1.02 | S. cerevisiae deletion strains, locus YLR384C, strain iki3, active compounds read low 0.991 | S. cerevisiae deletion strains, locus YLR418C, strain cdc73, active compounds read low 1.03 | S. cerevisiae deletion strains, locus YML016C, strain PPZ1, active compounds read low 1.01 | S. cerevisiae deletion strains, locus YML032C, strain rad52, active compounds read low 1.03 | S. cerevisiae deletion strains, locus YML120C, strain ndi1, active compounds read low 1 | S. cerevisiae deletion strains, locus YML124C, strain tub3, active compounds read low 1.01 | S. cerevisiae deletion strains, locus YMR058W, strain fet3, active compounds read low 1.02 | S. cerevisiae deletion strains, locus YMR078C, strain ctf18, active compounds read low 1.02 | S. cerevisiae deletion strains, locus YMR125W, strain sto1, active compounds read low 0.982 | S. cerevisiae deletion strains, locus YMR129W, active compounds read low 1 | S. cerevisiae deletion strains, locus YMR205C, strain PFK2, active compounds read low 0.993 | S. cerevisiae deletion strains, locus YMR223W, strain ubp8, active compounds read low 1.01 | S. cerevisiae deletion strains, locus YMR231W, strain pep5, active compounds read low 1 | S. cerevisiae deletion strains, locus YMR263W, strain SAP30, active compounds read low 1.02 | S. cerevisiae deletion strains, locus YMR307W, strain GAS1, active compounds read low 1.04 | S. cerevisiae deletion strains, locus YNL067W, strain RPL9B, active compounds read low 1.03 | S. cerevisiae deletion strains, locus YNL071W, strain lat1, active compounds read low 1 | S. cerevisiae deletion strains, locus YNL128W, strain TEP1, active compounds read low 1.03 | S. cerevisiae deletion strains, locus YNL153C, strain GIM3, active compounds read low 1.03 | S. cerevisiae deletion strains, locus YNL183C, strain NPR1, active compounds read low 0.914 | S. cerevisiae deletion strains, locus YNL209W, strain ssb2, active compounds read low 1.01 | S. cerevisiae deletion strains, locus YNL233W, strain BNI4, active compounds read low 1.02 | S. cerevisiae deletion strains, locus YNL248C, strain rpa49, active compounds read low 0.92 | S. cerevisiae deletion strains, locus YNL250W, strain rad50, active compounds read low 1.01 | S. cerevisiae deletion strains, locus YNL271C, strain bni1, active compounds read low 1.01 | S. cerevisiae deletion strains, locus YNL298W, strain CLA4, active compounds read low 1.01 | S. cerevisiae deletion strains, locus YNL307C, strain MCK1, active compounds read low 1.01 | S. cerevisiae deletion strains, locus YNL322C, strain KRE1 (second series), active compounds read low 0.999 | S. cerevisiae deletion strains, locus YNL322C, strain KRE1, active compounds read low 1.01 | S. cerevisiae deletion strains, locus YNR049C, strain mso1, active compounds read low 0.988 | S. cerevisiae deletion strains, locus YNR052C, strain pop2, active compounds read low 1.01 | S. cerevisiae deletion strains, locus YOL006C, strain TOP1, active compounds read low 1.04 | S. cerevisiae deletion strains, locus YOL012C, strain htz1 0.773 | S. cerevisiae deletion strains, locus YOL147C, strain pex11, active compounds read low 1.01 | S. cerevisiae deletion strains, locus YOR001W, strain rrp6, active compounds read low 0.997 | S. cerevisiae deletion strains, locus YOR061W, strain CKA2, active compounds read low 1.01 | S. cerevisiae deletion strains, locus YOR069W, strain VPS5, active compounds read low 1.01 | S. cerevisiae deletion strains, locus YOR070C, strain gyp1, active compounds read low 1 | S. cerevisiae deletion strains, locus YOR080W, strain dia2, active compounds read low 0.988 | S. cerevisiae deletion strains, locus YOR083W, strain WHI5, active compounds read low 0.987 | S. cerevisiae deletion strains, locus YOR106W, strain vam3, active compounds read low 0.993 | S. cerevisiae deletion strains, locus YOR136W, strain idh2, active compounds read low 1.02 | S. cerevisiae deletion strains, locus YOR144C, strain elg1, active compounds read low 1.01 | S. cerevisiae deletion strains, locus YOR184W, strain ser1, active compounds read low 1.01 | S. cerevisiae deletion strains, locus YOR231W, strain MKK1, active compounds read low 0.96 | S. cerevisiae deletion strains, locus YOR265W, strain rbl2, active compounds read low 1 | S. cerevisiae deletion strains, locus YOR270C, strain vph1, active compounds read low 0.997 | S. cerevisiae deletion strains, locus YOR290C, strain snf2, active compounds read low 1.02 | S. cerevisiae deletion strains, locus YOR316C, strain cot1, active compounds read low 1.02 | S. cerevisiae deletion strains, locus YPL051W, strain arl3, active compounds read low 1.01 | S. cerevisiae deletion strains, locus YPL055C, strain LGE1, active compounds read low 1.05 | S. cerevisiae deletion strains, locus YPL078C, strain atp4, active compounds read low 0.984 | S. cerevisiae deletion strains, locus YPL106C, strain sse1, active compounds read low 1.01 | S. cerevisiae deletion strains, locus YPL240C, strain hsp82, active compounds read low 0.997 | S. cerevisiae deletion strains, locus YPL241C, strain CIN2, active compounds read low 1.01 | S. cerevisiae deletion strains, locus YPL256C, strain CLN2, active compounds read low 0.972 | S. cerevisiae deletion strains, locus YPR119W, strain clb2, active compounds read low 1.01 | S. cerevisiae deletion strains, locus YPR141C, strain kar3, active compounds read low 1.02 | S. cerevisiae deletion strains, locus YPR163C, strain tif3, active compounds read low 1.01 | S. cerevisiae deletion strains, locus YPR167C, strain met16, active compounds read low 1.02 | S. cerevisiae deletion strains, strain wtn01, active compounds read low 1.02 | S. cerevisiae strains, strain wild type, active compounds read low 1.02
